Here are results for 16 molecules from PubChem BioAssay (NCATS).

The nature of test [1]: qHTS Assay for Lipid Storage Modulators (AID 1519; calls by dose curve; on activity change, negative = inhibition: on the % scale 0 is the no-effect control and ±100 the full control effect). The conditions noted are these: Drosophila S3 cells, BODIPY lipid droplet/cell ratio, laser cytometry, cells loaded with oleic acid. An outline of the steps: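 Cells seeded at 5,000 per well were treated with compounds over a concentration series and loaded with oleic acid (400 uM, as added). Lipid droplet fluorescence (488 nm excitation, 500-530 nm channel) was read by laser-scanning cytometry and normalized to 20 uM Triacsin C.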

The target in test [2] is Alpha-galactosidase A (Homo sapiens) (UniProt P06280). As to the kind of experiment: Counterscreen for Glucocerebrosidase Inhibitors: qHTS Assay for Human alpha-Galactosidase at pH 4.5 (AID 992). Further: 0% is about no effect. The method, boiled down:
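Each compound is preincubated briefly with 2 nM enzyme before substrate addition (80 uM); plates then sit 20 min at ambient temperature, are quenched with 1M NaOH/1M glycine, and read fluorometrically.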

The target of test [3] is Alpha-galactosidase (Coffea arabica) (UniProt Q42656). The test is described as follows: Counterscreen for Glucocerebrosidase Inhibitors: qHTS Assay for Coffee Bean alpha-Galactosidase at pH 5.9 (AID 998).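 Further: plate controls were uninhibited enzyme for no effect and no-enzyme basal signal for full effect.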 The method, boiled down:
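Enzyme 2 nM + cpd (0.7 nM–77 uM titration) + 4-MU-alpha-Gal 80 uM, pH 5.9 citrate/Tween-20, RT 20 min, NaOH/glycine stop pH 10, fluor 365/440. Normalized to no-enzyme and full-activity controls; Hill-fit AC50.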
(Counterscreens check selectivity or assay interference.)

Test [4] can be described thus: Validation of Assay for Modulators of Lamin A Splicing (AID 1459; active means well fitted curve in the direction sought with a large enough effect in the signal ratio; the % refers to the signal ratio;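 further: cells exposed to compound for two days before reading; 0% is about no effect; ratio rise marks activators and ratio drop marks inhibitors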). The method, boiled down:
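S3 HeLa cells stably expressing a lamin A-EGFP splicing minigene and DsRed2 were seeded at 600 cells/well in Opti-MEM with 2% FBS, pin-dosed, and incubated 48 hrs at 37 °C, 5% CO2. Laser-scanning cytometry (488 nm) gave GFP/RFP total intensity ratio.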

The nature of test [5]: Cell Viability - LYMP2-023 (AID 975). Further: nearly all actives have a fitted effect of over 55% in size. Further: potency means the concentration at half of the fitted maximal effect. The method, boiled down: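 In this qHTS, ATP-based luciferase luminescence (CellTiter-Glo) is quantified in human lymphoblastoid cells after 24 hr compound treatment at 37 C; tetraoctylammonium bromide serves as positive control. Concentration-response curves are Hill-fitted to give AC50.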
Test [6] can be described thus: Cell Viability - LYMP2-025 (AID 976). Further: potency means the concentration at half of the fitted maximal effect. The method, boiled down: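 Luminescent ATP readout after 24 hr treatment of a human lymphoblastoid line (LYMP2-025, 2500 cells/well, 37 C). Reagent developed 30 min at room temperature; AC50 fitted with the Hill equation.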
Test [7] can be described thus: Cell Viability - LYMP2-002 (AID 977).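 Further: compound exposure lasted 24 h at 37 °C.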 Further: potency means the concentration at half of the fitted maximal effect. The method, boiled down: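 Human lymphoblastoid cells, 2500/well, complete medium; 5 h 37 C settle; compound 24 h 37 C; CellTiter-Glo, 30 min RT; luminescence. Decrease in ATP = cytotoxicity; AC50 via Hill equation.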
Test [8] in a line: Cell Viability - LYMP2-006 (AID 978). Further: nearly all actives have a fitted effect of over 60% in size. Further: potency means the concentration at half of the fitted maximal effect. The method, boiled down: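 Human lymphoblastoid cells, 2500 per well, were preincubated 5 hr at 37 C, then exposed to compounds for 24 hr at 37 C in complete medium. Viability was read as intracellular ATP by CellTiter-Glo luminescence; AC50 from Hill-equation fits of qHTS concentration-response data.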
Test [9] can be described thus: Cell Viability - LYMP2-007 (AID 979).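 Further: cells exposed to compound for 24 h before reading; nearly all actives have a fitted effect of over 60% in size.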 Further: potency means the concentration at half of the fitted maximal effect. An outline of the steps: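 Measured via luciferase-based ATP quantitation: lymphoblastoid cells, 24 hr compound exposure at 37 C, AC50 from Hill fits.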
Test [10] in a line: Cell Viability - LYMP2-008 (AID 980). Further: nearly all actives have a fitted effect of over 60% in size. Further: potency means the concentration at half of the fitted maximal effect. The method, boiled down: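 Measured: ATP-dependent luminescence, proportional to viable cell number, in human lymphoblastoid cells treated 24 hr with compound in complete culture medium. Values are AC50s from Hill-equation modelling of qHTS titrations.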
A short description of test [11]: Cell Viability - LYMP2-010 (AID 981). Further: nearly all actives have a fitted effect of over 55% in size. Further: potency means the concentration at half of the fitted maximal effect. An outline of the steps: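 This 24 hr viability screen uses LYMP2-010 lymphoblastoid cells, quantifies ATP via luciferase luminescence, and derives AC50 from Hill fits of qHTS concentration-response data.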
Test [12] can be described thus: Cell Viability - LYMP2-012 (AID 982).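 Further: cellular ATP by luciferase luminescence where a drop means cytotoxicity; cells exposed to compound for one day before reading; nearly all actives have a fitted effect of over 55% in size.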 Further: potency means the concentration at half of the fitted maximal effect.
Test [13] can be described thus: Cell Viability - LYMP2-016 (AID 984). Further: nearly all actives have a fitted effect of over 55% in size. Further: potency means the concentration at half of the fitted maximal effect. An outline of the steps: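 Human lymphoblastoid cells (LYMP2-016), 2500/well in complete medium, preincubated 5 hr at 37 C, then compound-treated 24 hr at 37 C. Intracellular ATP read by CellTiter-Glo luminescence after 30 min at room temperature; AC50 from Hill-equation concentration-response fits.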
Test [14] can be described thus: Cell Viability - LYMP2-018 (AID 985). Further: nearly all actives have a fitted effect of over 50% in size. Further: potency means the concentration at half of the fitted maximal effect. The method, boiled down:
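In this qHTS viability assay, cells are treated for 24 hr and cellular ATP is quantified by luciferase-based luminescence, with tetraoctylammonium bromide as positive control.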

A short description of test [15]: Cell Viability - LYMP2-020 (AID 986). Further: nearly all actives have a fitted effect of over 55% in size. Further: potency means the concentration at half of the fitted maximal effect. An outline of the steps: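 Cells at 2500 per well receive a 24 hr compound exposure at 37 C. Viability is measured as ATP-dependent luciferase luminescence, with AC50 modeled from qHTS concentration-response curves.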
A short description of test [16]: Cell Viability - LYMP2-024 (AID 988). Further: nearly all actives have a fitted effect of over 60% in size. Further: potency means the concentration at half of the fitted maximal effect. An outline of the steps:
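Cells at 2500 per well received compound for 24 hr after a 5 hr settling period. Viability was scored by CellTiter-Glo luminescence, with AC50 from Hill fits.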

A short description of test [17]: Cell Viability - LYMP2-026 (AID 989). Further: nearly all actives have a fitted effect of over 50% in size. Further: potency means the concentration at half of the fitted maximal effect. The method, boiled down: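 Acute toxicity screen in complete culture medium, with 24 hr compound exposure at 37 C. Viability read as cellular ATP via luciferase reaction, with tetraoctylammonium bromide (6.4pM to 92 uM) as positive control.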
Test [18] in a line: Cell Viability - LYMP1-002 - Assay at 24 hr (AID 993). Further: potency means the concentration at half of the fitted maximal effect. The method, boiled down: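 Viability was judged from intracellular ATP using a luciferase read-out, following a 24-hour compound incubation at 37 C of lymphoblastoid cells seeded at 2500 per well. Concentration-response data were fitted to the Hill equation for AC50.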
A short description of test [19]: Cell Viability - LYMP1-002 - Assay at 40 hr (AID 994). Further: nearly all actives have a fitted effect of over 60% in size. Further: potency means the concentration at half of the fitted maximal effect. The method, boiled down: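 Concentration-dependent ATP loss after 40 hr treatment at 37 C defined toxicity; AC50 values were obtained by fitting the standard Hill equation.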
The mark [20] stands for this setting: measured here: cell count channel max response.
Where [21] appears, read: measured here: lipid channel max response.

Values joined by “and” are separate entries in the source; they are usually repeats but may differ in a detail not shown here. Identical values can stand only once. Results filed as inconclusive are left out. Active and inactive are the calls of the source. Unless noted, the call rests on the fitted dose curve; in most records, active means well fitted curve in the direction sought with a large enough effect; inconclusive means small, poorly fitted or top-dose-only effect, or another doubt; inactive means no such curve, though single readings can be large; an effect the other way counts as inactive or inconclusive.

Chain of Alpha-galactosidase (Coffea arabica) (Q42656 whole entry, looked up): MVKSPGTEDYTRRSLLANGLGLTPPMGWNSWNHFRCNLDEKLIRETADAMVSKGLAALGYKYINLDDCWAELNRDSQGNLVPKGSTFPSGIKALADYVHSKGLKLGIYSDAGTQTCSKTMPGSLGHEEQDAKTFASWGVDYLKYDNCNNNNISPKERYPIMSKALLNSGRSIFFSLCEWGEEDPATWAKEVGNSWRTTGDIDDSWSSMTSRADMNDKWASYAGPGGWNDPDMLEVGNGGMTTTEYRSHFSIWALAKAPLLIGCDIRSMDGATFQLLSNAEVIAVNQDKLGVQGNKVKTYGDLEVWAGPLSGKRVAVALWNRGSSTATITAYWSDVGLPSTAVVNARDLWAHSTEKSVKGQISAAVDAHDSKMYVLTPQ
Chain of Alpha-galactosidase A (Homo sapiens) (P06280 whole entry, looked up): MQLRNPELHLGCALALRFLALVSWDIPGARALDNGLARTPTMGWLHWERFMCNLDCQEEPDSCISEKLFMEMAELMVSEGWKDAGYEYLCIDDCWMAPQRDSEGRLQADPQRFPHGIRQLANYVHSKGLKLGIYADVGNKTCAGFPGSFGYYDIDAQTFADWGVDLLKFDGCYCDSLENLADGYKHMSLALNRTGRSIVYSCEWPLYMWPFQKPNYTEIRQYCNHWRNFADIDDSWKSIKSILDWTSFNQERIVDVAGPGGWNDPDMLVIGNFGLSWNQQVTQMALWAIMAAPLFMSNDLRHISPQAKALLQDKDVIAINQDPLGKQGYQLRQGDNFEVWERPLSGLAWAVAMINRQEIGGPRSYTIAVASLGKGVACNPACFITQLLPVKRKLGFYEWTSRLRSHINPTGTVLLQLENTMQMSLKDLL

`ClC1C(Cl)C(Cl)C(Cl)C(Cl)C1Cl` (stereo not drawn): the activity change, negative = inhibition in test [1] (at 57.5 µM (top of the series)) is 9.37% (inactive). Also, the max response amounted to 11.2% in test [1] (setting [20]) and 20.6% in test [1] (setting [21]).

In the case of `CCC(=O)O[C@@](Cc1ccccc1)(c1ccccc1)[C@@H](C)CN(C)C`, the activity change, negative = inhibition in test [1] (at 25.7 µM (top of the series)) is -2.5% (inactive). Further, the max response in [1] (setting [20]) was -5.05%; in [1] (setting [21]), -7.97%.

Take `CN(N=O)c1cc(O)ccc1O`: the result in test [2], in test [3] and in test [4] was inactive.

As to `C[N+]1(C)CCC(OC(=O)C(c2ccccc2)c2ccccc2)CC1`, the molecule was classed as inactive in [3]. The activity change, negative = inhibition in test [1] (at 57.5 µM (top of the series)) is -1.55% (inactive) and -0.573% (inactive). Also, the max response in test [1] (setting [20]) is 3.78% and -17.3%; in [1] (setting [21]), 1.6% and -18%.

On to `Cc1sc2ccccc2c1CC1=NCCN1`, for which the result in test [2], in [3] and in test [4] was inactive.

In the case of `[N-]=[N+]=CC(=O)OCC(N)C(=O)O` (stereo not drawn), the activity change, negative = inhibition in [1] (at 57.5 µM (top of the series)) was 10.5% (inactive). Also, the values for the max response in test [1] (setting [20]) and in [1] (setting [21]) were 14.1% and 29.9%, respectively.

On to `CC(C)Nc1ccc(Nc2ccccc2)cc1`, for which the Potency in test [5] was 39.8 µM (active); in test [6], 50.1 µM (active); in [7], 25.1 µM (active); in test [8], 25.1 µM (active); in [9], 25.1 µM (active); in test [10], 39.8 µM (active). Further, the Potency is 25.1 µM (active) in [11]; 25.1 µM (active) in test [12]; 31.6 µM (active) in test [13]; 20 µM (active) in test [14]; 25.1 µM (active) in test [15]; 12.6 µM (active) in test [16]. In addition, the Potency was 39.8 µM (active) in [17], 31.6 µM (active) in [18] and 50.1 µM (active) in [19].

With `NCCCP(=O)(O)O`, the molecule was classed as inactive in test [2], in test [3] and in test [4].

`O=S(=O)(O)c1cc(O)ccc1O`: in [1] (at 25.7 µM (top of the series)), the activity change, negative = inhibition was 1.28% (inactive). Besides, the max response in test [1] (setting [20]) worked out at 11.8%; in test [1] (setting [21]) it was 12.6%.

Consider `C[C@@H](Cc1ccccc1)NCCC(c1ccccc1)c1ccccc1`, for which, in test [1] (at 25.7 µM (top of the series)), the activity change, negative = inhibition was -10.7% (inactive). For the same molecule, the max response was -11.9% in [1] (setting [20]) and -23.1% in [1] (setting [21]).

Turning to `CC(=O)NBr`, the call in test [2], in test [3] and in test [4] was inactive.

Turning to `CCCn1c(=O)c2[nH]c(C3CCCC3)nc2n(CCCOC(=O)c2ccc(S(=O)(=O)F)cc2)c1=O`, the call in test [2], in [3] and in test [4] was inactive.

`Cc1[nH]c2ccc(O)cc2c1CCN`: the outcome in [2], in test [3] and in [4] was inactive.

Turning to `NC(N)=Nc1ccc2[nH]c3c(c2c1)C[C@@]1(O)[C@H]2Cc4ccc(O)c5c4[C@@]1(CCN2CC1CC1)[C@H]3O5`, the activity change, negative = inhibition in test [1] (at 57.5 µM (top of the series)) is -5.63% (inactive). Further, the max response is -1.13% in test [1] (setting [20]) and -6.88% in test [1] (setting [21]).

Consider `C[C@H](N)CN1CCc2ccc(Br)cc21`, for which the result in [2] and in test [3] was inactive. In test [1] (at 57.5 µM (top of the series)), the activity change, negative = inhibition was 0.866% (inactive). The max response in test [1] (setting [20]) is -15.5%; in [1] (setting [21]) it was -16.4%.

For the molecule `O=C1CCO1`, the Potency entry in test [5], in [6], in test [7], in test [8], in test [9] and in test [10] was “inactive” each time. The Potency entry in [11], in test [12], in test [13], in [14], in test [15] and in test [16] was “inactive” each time. In addition, the Potency result in [17], in [18] and in [19] was “inactive” throughout. Also, the activity change, negative = inhibition in test [1] (at 57.5 µM (top of the series)) is 5.6% (inactive). Moreover, the figures for the max response in [1] (setting [20]) and in test [1] (setting [21]) were 8.02% and 16.6%, respectively.
